In PubChem BioAssay (NCI) one finds growth data, which are given here for 14 compounds.

SMILES strings stand for the structures. This is part of a sample that, as a whole, favours compounds with a hit. Of some 83,000 tested, about 20% had one in any assay.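 A percent growth of 40 corresponds to 60% growth inhibition; 0 means no net growth; -100 means all cells died. Active threshold: below 10.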 Activity calls are given as the source filed them.

The test relates to CAKI-1 renal. Put plainly: NCI-60 one-dose screen, 48 h (100 = growth as untreated, 0 = no growth, -100 = all killed). Particulars: 10 µM unless noted.
For `O=C1OC(Cc2ccccc2)C1c1ccccc1` (centres undefined), the growth was 97% (inactive).
On to `O=C1Nc2cc(-c3ccc(NC(=O)c4ccccc4)cc3)ccc2/C1=C/c1ccc[nH]1`, for which the growth is 100% (inactive).
As to `O=C(N/N=C/c1cc2ccccc2n2nnnc12)Nc1ccccc1`, the growth was 94.5% (inactive).
In the case of `O=C1c2ccc3c4c(ccc(c24)C(=O)N1CCCNCc1ccccc1)C(=O)N(CCCNCc1ccccc1)C3=O` it was -19.6% (active).
In the case of `C=C1C(=O)O[C@H]2[C@H]1CC/C(COC(=O)NCCc1c[nH]c3ccc(OC)cc13)=C\CC[C@@]1(C)O[C@@H]21` it was -66.2% (active); in that of `CCOc1ccc(Nc2nc(-c3ccc4c(c3)NC(=O)CO4)cs2)cc1`, 108% (inactive).
In the case of `COc1ccc(C(=O)c2cc(C)c(OC)c(C)c2)c(OC)c1OC(=O)C(Cl)Cl` it was 39.8% (inactive).
With `CN(C)c1ccc(Nc2c3ccccc3nc3cc(NC(=O)CCN4CCCC4)ccc23)cc1`, the growth is -47.6% (active).
In the case of `Cc1nc(N)nc(N[C@@H](C)c2nc3cccc(NCc4ccc(C(=O)NO)cc4)c3c(=O)n2-c2ccccc2)n1` it was 77.5% (inactive).
In the case of `COc1ccc(C/C(=C(\C)c2ccc(OCCN3CCCC3)cc2)c2ccc(OCCN3CCCC3)cc2)cc1` it was 80.7% (inactive).
As for `NC(=NCCCOc1ccc(F)cc1)Nc1ccc(Cl)cc1`, the figure is 39% (inactive).
As for `CCCOC(=O)N[C@H]1CCc2c(Cl)c(OC)c(OC)c(OC)c2-c2ccc(SC)c(=O)cc21`, the growth was 13.8% (inactive).
As to `N#Cc1c(NC(=O)NCc2ccccc2)sc2c1CCCC2`, the growth is 38.1% (inactive).
In the case of `NCCCCCCNc1cc(-c2cccc(OC(F)(F)F)c2)nc2ccc(N3CCCC3)cc12` it was -45.9% (active).
